Results on 18 molecules are retold here after PubChem BioAssay (NCATS).

SMILES strings stand for the structures. Several values for one entry are separate records, joined by “and”; a condition that tells them apart may be missing. Equal values may be shown once. Inconclusive results are not listed. Values without a mark were called inactive. Activity calls are given as the source filed them. The call rests on the fitted dose curve; in most records, active means well fitted curve in the direction sought with a large enough effect; inconclusive means small, poorly fitted or top-dose-only effect, or another doubt; inactive means no such curve, though single readings can be large; an effect the other way counts as inactive or inconclusive.

For test [1], the target named is Cellular tumor antigen p53 (Homo sapiens) (UniProt P04637). The test is described as follows: Primary qHTS for small molecule compounds that upregulate eGFP-tagged delta133p53alpha (in N-terminal) cells. (AID 2060322). Further: nearly all actives have a fitted effect of over 75% in size. Further: potency means the concentration at half of the fitted maximal effect.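 On activation: series mostly up to about 56 µM; 0% = DMSO vehicle and 100% = reference activator.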 The conditions noted are these: NCI-H358 eGFP-delta133p53alpha fluorescence, 24 h; activation: stronger effect = higher value. Summed up:
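NCI-H358 cells pre-induced 24 h with 10 ng/ml doxycycline to express N-terminal eGFP-delta133p53alpha, then dosed 24 h at 37C without doxycycline; fixed, Hoechst-stained, GFP intensity by laser scanning cytometry, normalized to DMSO (0%) and 57.5 uM 5-azacytidine (100%).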

For test [2], the target named is Aldehyde dehydrogenase, mitochondrial (Homo sapiens) (UniProt P05091). The test is described as follows: qHTS for Inhibitors of the Aldehyde Dehydrogenase Family (ALDH2) Primary screen (AID 2061308).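 Further: plate controls were vehicle for no effect and reference inhibitor for full effect; nearly all actives have a fitted effect of over 55% in size.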
Test [3] has as its target Retinaldehyde dehydrogenase 3 (Homo sapiens) (UniProt P47895). The test is described as follows: qHTS for Inhibitors of the Aldehyde Dehydrogenase Family (ALDH1A3) Primary screen (AID 2061315).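 Further: plate controls were DMSO vehicle for no effect and reference inhibitor for full effect.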
Test [4] is described as follows: BET inhibitor-based combinations targeting novel dependencies in MECOM-rearranged (r) AML: SET-2 cell line (AID 2202231). Further: nearly all actives have a fitted effect of over 35% in size. Further: potency means the concentration at half of the fitted maximal effect.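 On viability: plate controls were DMSO treated cells for no effect and wells without cells for full effect.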 The conditions noted are these: SET-2 AML cells viability, CellTiter-Glo luminescence, 48 h; viability: stronger effect = lower value, concentration not given here. Summed up: (§1)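 Readout: CellTiter-Glo luminescence. Exposure: 48 h, 11 concentrations, 500 cells/well. Metric: AUC and within-line Z-AUC after DMSO/empty-well normalization.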

Test [5] in a line: BET inhibitor-based combinations targeting novel dependencies in MECOM-rearranged (r) AML: HNT-34 cell line (AID 2202234). Further: nearly all actives have a fitted effect of over 35% in size. Further: potency means the concentration at half of the fitted maximal effect. In short, it runs like this: (§2)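 Seeding density was 500 cells/well, and drug exposure lasted 48 hr under standard culture conditions. Read-out used CellTiter-Glo reagent with a 15 min room-temperature incubation before luminescence measurement; AUC and Z-AUC summarize the normalized responses.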

A short description of test [6]: BET inhibitor-based combinations targeting novel dependencies in MECOM-rearranged (r) AML: UCSD-AML1 cell line (AID 2202235). Further: nearly all actives have a fitted effect of over 40% in size. Further: potency means the concentration at half of the fitted maximal effect. Summed up:
as §2

The nature of test [7]: BET inhibitor-based combinations targeting novel dependencies in MECOM-rearranged (r) AML: AML-191 cell line (AID 2202236; further: nearly all actives have a fitted effect of over 35% in size; further: potency means the concentration at half of the fitted maximal effect). Summed up:
as §1

Test [8] can be described thus: BET inhibitor-based combinations targeting novel dependencies in MECOM-rearranged (r) AML: AML-194 cell line (AID 2202237; further: nearly all actives have a fitted effect of over 40% in size; further: potency means the concentration at half of the fitted maximal effect). In short, it runs like this:
as §1

A short description of test [9]: BET inhibitor-based combinations targeting novel dependencies in MECOM-rearranged (r) AML: MV-4-11 cell line (AID 2202233). Further: nearly all actives have a fitted effect of over 45% in size. Further: potency means the concentration at half of the fitted maximal effect. In short, it runs like this:
as §2

Test [10] is described as follows: BET inhibitor-based combinations targeting novel dependencies in MECOM-rearranged (r) AML: OCI-AML3 cell line (AID 2202232). Further: potency means the concentration at half of the fitted maximal effect; nearly all actives have a fitted effect of over 35% in size. The conditions noted are these: Potency: OCI-AML3 viability. In short, it runs like this:
as §1

Sequence of Cellular tumor antigen p53 (Homo sapiens) (P04637 whole entry, looked up): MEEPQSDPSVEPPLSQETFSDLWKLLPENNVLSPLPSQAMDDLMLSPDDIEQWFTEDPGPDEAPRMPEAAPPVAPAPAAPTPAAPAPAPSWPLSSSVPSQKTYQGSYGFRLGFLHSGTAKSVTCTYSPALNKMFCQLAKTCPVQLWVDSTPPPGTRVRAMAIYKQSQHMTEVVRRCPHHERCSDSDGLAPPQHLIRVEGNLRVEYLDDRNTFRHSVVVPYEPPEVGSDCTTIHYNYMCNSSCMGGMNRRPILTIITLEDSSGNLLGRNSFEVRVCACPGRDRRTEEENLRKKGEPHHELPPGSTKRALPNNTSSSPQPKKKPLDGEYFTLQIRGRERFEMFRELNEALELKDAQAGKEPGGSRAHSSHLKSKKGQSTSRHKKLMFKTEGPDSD

As to `O=c1[nH]c(-c2ccc(C(F)(F)F)cc2)nc2c1CSCC2`, in test [1], the activation is 25.7% and -15.7%. Besides, the Potency result in test [2], in test [3], in test [5], in test [6], in test [7] and in test [8] was “inactive” throughout. For the same molecule, the viability in [4] is 95.3%.

On to `CNc1nc(Nc2cnn([C@H]3CCN(C4COC4)C[C@@H]3F)c2Cl)ncc1C(F)(F)F`, for which the activation in test [1] was -10.7% and -17.9%. The Potency entry in [2], in [3] and in test [8] was “inactive” in each case. For the same molecule, the viability in test [4] is 94.3%. Also, the values for the Potency in test [9] and in test [7] were 1.32 µM (active) and 16.6 µM (active), respectively.

Consider `Cc1cncc2cccc(S(=O)(=O)N3CCCN(C(=O)CN)C[C@@H]3C)c12`, for which the activation in [1] is -16.4% and -8.59%. The Potency result in test [2] and in test [3] was “inactive” in each case. The viability in test [4] was 91.2%. Also, in test [6], the Potency was 4.17 µM (active).

Regarding `CN(C)CC(C)(C)CNc1nn2c(-c3ccccc3)nnc2cc1C1CCC1`, the activation in test [1] was -1.72% and 7.14%. In addition, the Potency result in [2], in test [3], in test [9], in test [6] and in [7] was “inactive” in each case. Moreover, the viability in [4] is 113%.

On to `CCc1cc2c(cc1N1CCC(N3CCOCC3)CC1)C(C)(C)c1[nH]c3cc(C#N)ccc3c1C2=O`, for which the activation in [1] was 46.2%. Moreover, the Potency entry in [2], in test [3] and in test [6] was “inactive” throughout. Moreover, the viability in test [4] is 88.5%.

`Nc1ncnc2c1C(=O)N(c1ccc(C3CCC(CC(=O)O)CC3)cc1)CCO2` (configuration not stated): the activation in test [1] was 18.6%. For the same molecule, the Potency entry in test [2], in test [3], in test [9], in test [5], in test [6] and in [8] was “inactive” throughout. In test [4], the viability was 105%.

Regarding `CS(=O)(=O)N(Cc1ccco1)CC(O)Cn1c2ccccc2c2ccccc21` (configuration not stated), the activation in [1] is -2.66%. The Potency result in [2], in test [3], in test [5], in test [7] and in [8] was “inactive” in each case. Moreover, in test [4], the viability is 98.8%.

As for `CCCOc1ccn2c(C(C)=O)cc(-c3ccccc3S(C)(=O)=O)c2c1`, the activation in [1] was -0.333%. The Potency entry in test [2], in test [3], in test [6] and in [8] was “inactive” throughout. For the same molecule, in test [4], the viability is 93%. The Potency in [9] and in test [7] was 18.6 µM (active) in each case.

On to `COc1ccc(C(=O)C2CCN(CC(=O)N(Cc3nc4c(c(=O)[nH]3)COCC4)CC3CC3)CC2)cc1`, for which, in [1], the activation is 25.7%. Moreover, the Potency result in test [2], in test [3], in [9], in test [6] and in [8] was “inactive” in each case. Further, the viability in test [4] is 110%.

In the case of `Cn1nccc1Nc1nccc(-c2ccn([C@H](CO)c3ccc(Cl)c(F)c3)c(=O)c2)n1`, in [1], the activation was -22.3%. The Potency result in [2] and in test [3] was “inactive” each time. Besides, the viability in test [4] is 72.4%. Besides, the Potency in test [9] and in test [6] was 16.6 µM (active) in each case.

On to `NC(=O)c1cnc(-c2ccc(C3(N)CCC3)cc2)c(-c2ccccc2)c1`, for which the activation in test [1] was 29% and -2.68%. Further, the Potency entry in [2], in [3], in [7] and in test [8] was “inactive” throughout. For the same molecule, the viability in [4] is 104%. For the same molecule, the Potency in [9] was 3.32 µM (active); in [6] it was 1.32 µM (active).

With `Cc1ccn(-c2ccc(-c3ncco3)cc2)c(=O)c1-c1ccc2nc(N)ncc2c1`, the activation in test [1] was 28.6%. Also, the Potency result in [2] and in test [3] was “inactive” in each case. Further, in test [4], the viability is 114%. For the same molecule, the Potency in test [5] was 0.372 µM (active).

Take `COc1cc2ncnc(Oc3cccc(NC(=O)Nc4cc(C(C)(C)C(F)(F)F)on4)c3)c2cc1OC`: the Potency in test [1] is 23.9 µM (active); in test [9], 0.662 µM (active); in test [5], 0.209 µM (active). In addition, the Potency result in [2], in [3] and in test [8] was “inactive” in each case. In addition, the viability in [4] was 104%.

With `CCc1cc(C(N)=O)ccc1-n1nc(C(C)C)c2c(-n3cnc(-c4cnn(C)c4)c3)ccnc21`, the activation in test [1] was 4.33%. For the same molecule, the Potency entry in test [2] and in test [3] was “inactive” throughout. The Potency in [4] is 2.95 µM (active); in [9] it was 0.662 µM (active); in test [6], 1.86 µM (active); in [7], 1.66 µM (active); in test [8], 1.48 µM (active).

In the case of `Cn1cnc2c(F)c(Nc3ccc(Br)cc3F)c(C(=O)NOCCO)cc21`, the activation in [1] is 64.2% and -20.5%. Further, the Potency result in test [2] and in test [3] was “inactive” throughout. In addition, the viability in [4] was 26.2%. Besides, the Potency in [5] is 0.0235 µM (active).

Consider `CN(C)CCOc1cc(-c2cn[nH]c2)ccc1NC(=O)C1COc2ccccc2O1` (configuration not stated), for which the activation in test [1] was -38.5% and -11.6%. Also, the Potency entry in [2], in test [3] and in test [5] was “inactive” throughout. Also, the viability in test [4] is 92.6%. In addition, in test [7], the Potency is 5.9 µM (active).

In the case of `CC#CC(=O)N1CCC[C@H]1c1nc(-c2ccc(C(=O)Nc3ccccn3)cc2)c2c(N)nccn12`, the activation in [1] was 15.7%. Besides, the Potency entry in test [2], in test [3], in [5], in [6] and in test [8] was “inactive” throughout. In addition, in test [4], the viability is 96.5%.

For the molecule `COc1cc2c(NC3CCN(C(C)C)CC3)nc(C3CCCCC3)nc2cc1OCCCN1CCCC1`, the activation in [1] was 27.1% and 25.7%. Further, the Potency entry in test [2] and in [3] was “inactive” in each case. Also, the Potency in [10] was 18.6 µM (active); in test [9] it was 8.33 µM (active); in test [5], 11.8 µM (active); in test [6], 11.8 µM (active); in test [8], 14.8 µM (active).
